About 79,000 compounds went through this panel and 15% of them were active in at least one assay; those are over-represented in the sample as a whole. Cut-off read from the data, not from the text of the source: active = growth inhibition above about 70%; inactive = the rest.
Columns and labels:
[1] = NCI Yeast Anticancer Drug Screen. Data for the rad50 strain (AID 155);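 note: 0% = growth of vehicle-only cultures of the same strain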; conditions: S. cerevisiae rad50 strain growth inhibition; at 50.0 µM; stronger effect = higher value
Outline: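 Yeast carrying a defined DNA repair defect were exposed to test compounds, and growth was compared with vehicle-treated controls to give percent inhibition.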

[2] = NCI Yeast Anticancer Drug Screen. Data for the mec2-1 strain (AID 157); conditions: S. cerevisiae mec2-1 strain, at 50.0 µM, stronger effect = higher value
Outline: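 Yeast mec2-1 mutant treated with compound. Readout: growth inhibition vs vehicle controls.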

[3] = NCI Yeast Anticancer Drug Screen. Data for the sgs1 mgt1 strain (AID 161);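 note: 0% = growth of cultures given vehicle only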; conditions: S. cerevisiae sgs1 mgt1 strain, at 50.0 µM, stronger effect = higher value
Outline: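 Genetically altered yeast, compound exposure, growth inhibition relative to vehicle.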

[4] = NCI Yeast Anticancer Drug Screen. Data for the cln2 rad14 strain (AID 165);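 note: 0% = growth equal to vehicle treated cultures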; conditions: S. cerevisiae cln2 rad14 strain, at 50.0 µM, stronger effect = higher value
Outline: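 cln2 rad14 yeast strain; compound exposure; growth inhibition read vs vehicle controls.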

[5] = NCI Yeast Anticancer Drug Screen. Data for the bub3 strain (AID 167); conditions: S. cerevisiae bub3 mutant strain, at 50.0 µM, stronger effect = higher value
Outline: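 Compounds were applied to a genetically altered yeast strain carrying a cell-cycle control defect. Growth inhibition was scored against vehicle-treated controls.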

[6] = NCI Yeast Anticancer Drug Screen. Data for the mlh1 rad18 strain (AID 175); conditions: S. cerevisiae mlh1 rad18 strain growth inhibition; at 50.0 µM; stronger effect = higher value
Outline: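 Yeast w/ defined DNA-repair lesions; compound exposure; growth vs vehicle controls → % inhibition.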

Measured: growth inhibition

CCCCNc1nc(NC2OCC(OC(C)=O)C(OC(C)=O)C2OC(C)=O)c(N=O)c(=O)n1C (stereo unspecified)
inactive: [1] -4% | [2] -21.4% | [3] -4.3% | [4] -28.4% | [5] -12.5% | [6] -2.9%

Cn1ccc2c([N+](=O)[O-])cccc2c1=O
inactive: [1] 4.1% | [2] 2% | [3] 2.55% | [4] -45.9% | [5] -25.4% | [6] 4.35%

N#CC(NCc1ccccc1)c1ccccc1 (stereo unspecified)
inactive: [1] 67.7% | [2] 43% | [3] 14.3% | [4] -17.1% | [5] 22.2% | [6] 19.8%

Cn1c(=O)c2c(nc(NN)n2C)n(C)c1=O
inactive: [1] 1.15% | [2] -10.8% | [3] -2.65% | [4] -25% | [5] 10.9% | [6] 4.7%

O=C(CC(c1ccccc1)C1CCCC1=O)c1ccccc1 (stereo unspecified)
inactive: [1] 11.1% | [2] 1.65% | [3] 17.6% | [4] -21.3% | [5] 6.1% | [6] 17.1%

CN(C)CC(C)(C)CO
inactive: [1] 7.2% | [2] -0.2% | [3] 3.85% | [4] 9.25% | [5] -9.1% | [6] 4.95%

c1ccc(-c2cc3ccccc3c(-c3ccccc3)c2-c2ccccc2)cc1
inactive: [1] -18.6% | [2] -1.75% | [3] -4.8% | [4] -1.85% | [5] -2.65% | [6] -15.9%

C/C(=N/O)c1cccc([N+](=O)[O-])c1
inactive: [1] -10.7% | [2] 15.5% | [3] -4.95% | [4] -14.3% | [5] -3.6% | [6] -7.15%

Cc1ccc(N2C(=O)/C(=C/c3ccc(N(CCC#N)CCC#N)cc3)N=C2COc2ccc(Cl)cc2Cl)cc1
inactive: [1] -0.2% | [2] -26.9% | [3] -7.25% | [4] -17.8% | [5] -36.1% | [6] -25.9%

N#C/C(=C\c1cc(F)cc(F)c1)c1ccccn1
inactive: [1] 9.7% | [2] -0.95% | [3] 0.65% | [4] 3.25% | [5] 3.2% | [6] 30.2%

CC(C)(Oc1ccc(Cl)cc1)C(=O)NC1CC(C)(C)N(O)C(C)(C)C1
inactive: [1] -0.4% | [2] 4.95% | [3] -13.2% | [4] -48.5% | [5] -43.2% | [6] -18.4%

CSCCCCCCSC
inactive: [1] -0.1% | [2] 5.1% | [3] -2.75% | [4] -27.8% | [5] -5.35% | [6] 5.9%

ClCC1CCCO1 (stereo unspecified)
inactive: [1] 23.1% | [2] 12.6% | [3] 31.1% | [4] 3.35% | [5] 24.9% | [6] 25.6%

COc1ccc(C(=O)C(CO)Oc2ccccc2OC)cc1OC (stereo unspecified)
inactive: [1] -3.05% | [2] 7.5% | [3] -20.2% | [4] 4.25% | [5] -13.5% | [6] -1.35%

CNC(=S)NC(=S)N(C)C
inactive: [1] -1.15% | [2] -29.9% | [3] 35.2% | [4] -25.8% | [5] -35.2% | [6] 35.9%

CCN(CC)Cc1cc(N=Nc2cccc3ccccc23)c2ccccc2c1O
inactive: [1] 31.6% | [2] 11.4% | [3] 30.1% | [4] 24.9% | [5] -3.15% | [6] 35.7%

CC(=O)N(C(C)=O)n1c(Cc2ccc(C)cc2)nn(C(C)=O)c1=O
inactive: [1] -26.9% | [2] 15.2% | [3] -16.9% | [4] 13.3% | [5] -1.75% | [6] -27.9%

CC1=CC(C/C(C)=C/COc2ccc3ccc(=O)oc3c2)OC1=O (stereo unspecified)
inactive: [1] 8.15% | [2] -38.9% | [3] 11.7% | [4] 11.3% | [5] -0.8% | [6] 7.75%

CCOc1ccc(-n2c(=O)c(N=Nc3ccccc3Cl)c(O)n(-c3ccc(Br)cc3)c2=S)cc1
inactive: [1] 38.5% | [2] 17.9% | [3] 52.1% | [4] 12.7% | [5] -11.7% | [6] 5.8%

O=S(=O)(O)c1cc(S(=O)(=O)O)c2c(Nc3ccnc4ccccc34)ccc(S(=O)(=O)O)c2c1
inactive: [1] -8.25% | [2] -1.3% | [3] -19.2% | [4] 3.6% | [5] -8.45% | [6] 13.8%

Cc1cc([N+](=O)[O-])c2ncccc2c1
inactive: [1] -12.3% | [2] -7.7% | [3] -2.7% | [4] -33% | [5] -15.7% | [6] -6.95%

O=C1C=CC2(CCC23C=CC(=O)O3)O1 (stereo unspecified)
inactive: [1] 13% | [2] 1.95% | [3] 11% | [4] 4.2% | [5] 12.2% | [6] 20.1%

N#Cc1ccc(S(=O)(=O)c2ccc(C#N)cc2)cc1
inactive: [1] 1% | [2] -17.6% | [3] 11.3% | [4] 24.4% | [5] 12% | [6] -19.4%

N#CCCC(=O)O
inactive: [1] 17.6% | [2] 0.45% | [3] 11.7% | [4] 3.45% | [5] 2.5% | [6] 15.8%

O=C(N/N=C/c1ccc(Br)cc1)N/N=C/c1ccc(Br)cc1
inactive: [1] -13.5% | [2] -15.7% | [3] -6.45% | [4] 11.4% | [5] -5.05% | [6] -12.8%

Cc1cc2c(=O)n(-c3ccc(F)cc3)c(C)nc2c(C(=O)O)c1C
inactive: [1] -11.3% | [2] -8.75% | [3] -0.6% | [4] 10% | [5] -14.6% | [6] 9.55%

O=C(COc1cccc(Cl)c1)Nc1ccccc1
inactive: [1] -2.9% | [2] -31.9% | [3] 7.85% | [4] -17.1% | [5] 39.7% | [6] 2.05%

CCOC(=O)c1ccc(NC(NC(=O)CC)(C(F)(F)F)C(F)(F)F)cc1
inactive: [1] -26.6% | [2] -20.4% | [3] -69.2% | [4] -19.1% | [5] -8.9% | [6] -54%

NC1=NN(c2ccccc2)C(=O)C1/C(=N\NC(=O)c1cc2ccccc2cc1O)C(=O)Nc1ccc(Cl)c(Cl)c1 (stereo unspecified)
inactive: [1] 28.7% | [2] 10% | [3] -17.2% | [4] 31.6% | [5] 6.95% | [6] 21.1%

C[n+]1ccc(/C=C/c2ccnc3c(O)cccc23)cc1
inactive: [1] 17.5% | [2] 11.7% | [3] -13.4% | [4] -7.3% | [5] -7.4% | [6] 18%

COC(=O)C(=O)c1c(C(=O)OC)nc2nnc(N)n2c1-c1ccc(O)c(OC)c1
inactive: [1] 0.5% | [2] -11.9% | [3] -2.65% | [4] -31.8% | [5] 16.5% | [6] -9.9%

N=C1CCCS1
inactive: [1] -7.05% | [2] -2.35% | [3] -7.1% | [4] -6.3% | [5] -49.5% | [6] -4.7%

NCC(=O)N1CCCC1C(=O)O (stereo unspecified)
inactive: [1] -9.8% | [2] -6.3% | [3] -0.7% | [4] -24.4% | [5] 0.05% | [6] -6.2%

CCOC(=O)C1=CNC(C(=O)OCC)C1c1cccn1-c1ccc(Cl)cc1[N+](=O)[O-] (stereo unspecified)
inactive: [1] 8.6% | [2] 16.8% | [3] 10.8% | [4] 29% | [5] 3.8% | [6] 40.8%

O=C(O)c1ccc(O)c([N+](=O)[O-])c1
inactive: [1] 8.2% | [2] -33.5% | [3] 6.5% | [4] 9% | [5] 6.85% | [6] 27.2%

COC(=O)c1nnn(-c2cc(Cl)ccc2Cl)c1C(=O)c1ccc(OC)cc1
inactive: [1] -13.1% | [2] 3.8% | [3] -12.7% | [4] 53.7% | [5] 37.4% | [6] -3.25%

NC12CCC(CC1)C2
inactive: [1] -14.3% | [2] 13.3% | [3] -14.1% | [4] -6.25% | [5] -10.4% | [6] -4.8%

O=C(Nc1ccccc1O)c1ccc([N+](=O)[O-])cc1
inactive: [1] 2.2% | [2] 34.4% | [3] -4.4% | [4] -15.6% | [5] 20.4% | [6] 19.1%

CCC(C)C(=O)c1c(O)c(C/C=C(\C)CCC=C(C)C)c(O)c2c(C(O)CC)cc(=O)oc12 (stereo unspecified)
inactive: [1] 21.8% | [2] 15.8% | [3] 14.7% | [4] 18.1% | [5] 20.1% | [6] 42.9%

Cc1ccc[nH]c1=O
inactive: [1] -9.9% | [2] -15.1% | [3] -0.6% | [4] -8.05% | [5] -8.45% | [6] 2.4%

Cc1ccc(-c2cc(=O)c3cc(C)c(C)c(C#N)c3o2)cc1
inactive: [1] -10.2% | [2] -5.75% | [3] -13.8% | [4] -1.7% | [5] -22.4% | [6] 6.45%

From PubChem BioAssay (NCI)
